# According to publication PMC5700166:
# Substitutions are numbered along the chain they refer to.
# Tests used:
# Experiment in all cases: protein-binding microarray (PBM); PBM: ~300 nM protein, 6 mM HEPES pH 7.8, 80 mM KCl, 0.5 mM EDTA, 0.5 mM EGTA, 6% glycerol, 35 ng/ul poly-dIdC, 1% milk, 1 h, room temperature; Ap Aiptasia and Nv Nematostella (sea anemones) / Co Capsaspora / Aq Amphimedon (sponge) / Dm Drosophila / Hu human; RHD is the Rel homology domain; high values mean tight binding
# Conditions in all cases: dsDNA, one strand shown
# GST-Ap-NF-kB RHD = target: T1, GST-Ap-NF-kB RHD (Exaiptasia pallida (Aiptasia), UniProt A0A913YAJ5 2-422)
# T1 sequence: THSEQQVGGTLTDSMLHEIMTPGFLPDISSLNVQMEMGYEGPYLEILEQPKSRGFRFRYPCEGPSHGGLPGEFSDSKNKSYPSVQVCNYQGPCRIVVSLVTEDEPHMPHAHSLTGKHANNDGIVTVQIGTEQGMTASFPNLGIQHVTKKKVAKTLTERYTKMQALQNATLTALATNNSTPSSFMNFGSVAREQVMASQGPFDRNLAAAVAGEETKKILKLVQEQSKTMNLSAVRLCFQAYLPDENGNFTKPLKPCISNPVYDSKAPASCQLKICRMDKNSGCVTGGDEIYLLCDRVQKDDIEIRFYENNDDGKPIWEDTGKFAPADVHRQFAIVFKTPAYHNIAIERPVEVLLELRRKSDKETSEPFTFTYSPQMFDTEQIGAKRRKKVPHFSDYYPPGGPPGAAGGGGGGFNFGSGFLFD
# [1] = target: T2, GST-Nv-NF-kB (Cys allele) (Nematostella vectensis, UniProt E5G601 2-411)
# T2 sequence: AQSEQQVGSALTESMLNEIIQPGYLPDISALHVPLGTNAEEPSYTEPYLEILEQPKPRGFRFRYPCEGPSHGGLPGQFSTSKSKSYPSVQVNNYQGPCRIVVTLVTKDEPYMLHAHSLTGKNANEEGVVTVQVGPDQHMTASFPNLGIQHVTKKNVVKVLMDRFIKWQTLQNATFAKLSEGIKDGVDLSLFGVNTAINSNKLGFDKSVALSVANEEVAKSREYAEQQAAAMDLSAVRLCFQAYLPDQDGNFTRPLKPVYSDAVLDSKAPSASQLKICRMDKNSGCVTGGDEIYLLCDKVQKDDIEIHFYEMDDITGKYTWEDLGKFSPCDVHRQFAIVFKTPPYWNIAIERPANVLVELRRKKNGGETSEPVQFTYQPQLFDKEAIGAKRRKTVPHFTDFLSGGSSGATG
# GST-Dm-Relish = target: T3, GST-Dm-Relish (Drosophila melanogaster, UniProt Q94527 99-473)
# T3 sequence: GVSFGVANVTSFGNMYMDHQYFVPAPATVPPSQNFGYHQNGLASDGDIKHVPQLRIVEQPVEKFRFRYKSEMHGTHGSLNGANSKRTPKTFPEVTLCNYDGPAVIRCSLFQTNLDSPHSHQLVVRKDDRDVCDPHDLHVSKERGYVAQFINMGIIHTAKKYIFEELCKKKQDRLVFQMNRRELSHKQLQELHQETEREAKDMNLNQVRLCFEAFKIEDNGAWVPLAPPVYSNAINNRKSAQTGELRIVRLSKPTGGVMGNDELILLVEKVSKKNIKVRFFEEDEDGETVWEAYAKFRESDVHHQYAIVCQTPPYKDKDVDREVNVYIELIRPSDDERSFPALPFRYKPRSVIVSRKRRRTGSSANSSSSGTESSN
# GST-Aq-NF-kB = target: T4, GST-Aq-NF-kB (Amphimedon queenslandica, UniProt A9Y5G7 2-389)
# T4 sequence: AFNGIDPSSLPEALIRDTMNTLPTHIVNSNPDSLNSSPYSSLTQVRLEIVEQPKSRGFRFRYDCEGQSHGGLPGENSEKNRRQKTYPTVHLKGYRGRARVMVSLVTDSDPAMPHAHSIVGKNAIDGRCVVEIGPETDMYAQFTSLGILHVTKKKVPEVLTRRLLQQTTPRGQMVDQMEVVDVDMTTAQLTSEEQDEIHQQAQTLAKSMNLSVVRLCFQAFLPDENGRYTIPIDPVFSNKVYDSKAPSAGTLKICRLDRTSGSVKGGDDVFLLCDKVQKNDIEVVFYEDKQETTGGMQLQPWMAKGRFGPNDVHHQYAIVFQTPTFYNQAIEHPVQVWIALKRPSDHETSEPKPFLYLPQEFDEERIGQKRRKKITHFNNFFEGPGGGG
# [2] = target: T5, GST-Nv-NF-kB (Ser allele) (Nematostella vectensis, UniProt A7UNT2 2-411)
# T5 sequence: T2 sequence with Q21R, C66S, S207N, E215Q, V217A, E225K, A268E, D399E
# GST-Co-NF-kB = target: T6, GST-Co-NF-kB (Capsaspora owczarzaki, UniProt F1ARL5 200-546)
# T6 sequence: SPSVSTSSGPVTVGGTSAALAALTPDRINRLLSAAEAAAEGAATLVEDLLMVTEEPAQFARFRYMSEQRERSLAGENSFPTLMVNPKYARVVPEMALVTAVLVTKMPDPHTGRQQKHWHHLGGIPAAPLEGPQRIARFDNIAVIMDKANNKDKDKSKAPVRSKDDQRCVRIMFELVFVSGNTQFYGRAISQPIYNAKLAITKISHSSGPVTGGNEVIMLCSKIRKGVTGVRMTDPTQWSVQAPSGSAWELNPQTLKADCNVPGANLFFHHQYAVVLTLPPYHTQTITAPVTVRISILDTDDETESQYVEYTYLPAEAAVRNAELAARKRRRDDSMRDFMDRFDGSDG
Sequence,binding signal (GST-Ap-NF-kB RHD),binding signal [1],binding signal (GST-Dm-Relish),binding signal (GST-Aq-NF-kB),binding signal [2],binding signal (GST-Co-NF-kB)
CCGATTAACATCAGGGACAGCCCTGATGTTAATCGGGTCTTGATTCGCTTGACGCTGCTG,3.43 z-score,4.69 z-score,2.23 z-score,6.35 z-score,,
CCGATTAACATCAAGGACTTCCCTGATGTTAATCGGGTCTTGATTCGCTTGACGCTGCTG,2.9 z-score,3.39 z-score,6.91 z-score,5 z-score,,
CCGATTAACATCAGGGGCTGTACTGATGTTAATCGGGTCTTGATTCGCTTGACGCTGCTG,2.83 z-score,3.09 z-score,3.56 z-score,4.35 z-score,,
CCGATTAACATCAAAAATTTACCTGATGTTAATCGGGTCTTGATTCGCTTGACGCTGCTG,1.32 z-score,3.04 z-score,4.45 z-score,2.7 z-score,,
CCGATTAACATCAGGGCATACCCTGATGTTAATCGGGTCTTGATTCGCTTGACGCTGCTG,2.36 z-score,3.25 z-score,3.77 z-score,5.87 z-score,,
CCGATTAACATCAGGGATTTTGATGATGTTAATCGGGTCTTGATTCGCTTGACGCTGCTG,3.17 z-score,2.95 z-score,4.91 z-score,2.87 z-score,,
CCGATTAACATCAGGGGTTTAACTGATGTTAATCGGGTCTTGATTCGCTTGACGCTGCTG,2.44 z-score,2.32 z-score,3.3 z-score,3.04 z-score,,
CCGATTAACATCAGGAACGCCCCTGATGTTAATCGGGTCTTGATTCGCTTGACGCTGCTG,3.09 z-score,3.22 z-score,2.09 z-score,5.42 z-score,,
CCGATTAACATCAGGAATGTCCCTGATGTTAATCGGGTCTTGATTCGCTTGACGCTGCTG,3.06 z-score,5.35 z-score,3.4 z-score,6.41 z-score,,
CCGATTAACATCACGGAAAACCCTGATGTTAATCGGGTCTTGATTCGCTTGACGCTGCTG,2.23 z-score,2.07 z-score,3.69 z-score,4.81 z-score,,
CCGATTAACATCAGGGATTCTCATGATGTTAATCGGGTCTTGATTCGCTTGACGCTGCTG,2.96 z-score,1.8 z-score,2.59 z-score,2.67 z-score,,
CCGATTAACATCAGGCAAATCCCTGATGTTAATCGGGTCTTGATTCGCTTGACGCTGCTG,1.95 z-score,2.27 z-score,1.36 z-score,4.16 z-score,,
CCGATTAACATCAAGGAAAACCCTGATGTTAATCGGGTCTTGATTCGCTTGACGCTGCTG,2.67 z-score,2.33 z-score,4.56 z-score,4.66 z-score,,
CCGATTAACATCAAAATTTCACCTGATGTTAATCGGGTCTTGATTCGCTTGACGCTGCTG,1.14 z-score,2.14 z-score,2.34 z-score,1.7 z-score,,
CCGATTAACATCAGGGTTTTCCATGATGTTAATCGGGTCTTGATTCGCTTGACGCTGCTG,2.55 z-score,2.18 z-score,5.27 z-score,4.33 z-score,,
CCGATTAACATCAGTCCCCCCCATGATGTTAATCGGGTCTTGATTCGCTTGACGCTGCTG,5.83 z-score,,4.23 z-score,4.7 z-score,3.57 z-score,6.28 z-score
CCGATTAACATCACCCCCCCTGATGATGTTAATCGGGTCTTGATTCGCTTGACGCTGCTG,4.83 z-score,,4.63 z-score,4.51 z-score,3.09 z-score,5.83 z-score
CCGATTAACATCAAGGGGGGAGGTGATGTTAATCGGGTCTTGATTCGCTTGACGCTGCTG,4.12 z-score,,3.23 z-score,4.07 z-score,4.04 z-score,5.65 z-score
CCGATTAACATCAGGATATCCCATGATGTTAATCGGGTCTTGATTCGCTTGACGCTGCTG,2.32 z-score,,3 z-score,2.24 z-score,,1.41 z-score
CCGATTAACATCACGGGGTGGCCTGATGTTAATCGGGTCTTGATTCGCTTGACGCTGCTG,1.24 z-score,,1.37 z-score,1.55 z-score,,1.78 z-score
CCGATTAACATCACGGGGGGGGATGATGTTAATCGGGTCTTGATTCGCTTGACGCTGCTG,6.27 z-score,,5.35 z-score,5.29 z-score,5.38 z-score,7.62 z-score
CCGATTAACATCAAGGGGGGGAGTGATGTTAATCGGGTCTTGATTCGCTTGACGCTGCTG,4.51 z-score,,3.56 z-score,4.43 z-score,,7.82 z-score
CCGATTAACATCAGGTGTTCCCATGATGTTAATCGGGTCTTGATTCGCTTGACGCTGCTG,1.43 z-score,,5.22 z-score,2.04 z-score,,1.45 z-score
CCGATTAACATCACCCCCTCCCCTGATGTTAATCGGGTCTTGATTCGCTTGACGCTGCTG,3.75 z-score,,5.21 z-score,4.84 z-score,,4.75 z-score
CCGATTAACATCAGGGGGGGAAATGATGTTAATCGGGTCTTGATTCGCTTGACGCTGCTG,6.79 z-score,,5.34 z-score,5.89 z-score,7.98 z-score,10.2 z-score
CCGATTAACATCACCCCAACCCCTGATGTTAATCGGGTCTTGATTCGCTTGACGCTGCTG,2.55 z-score,,2.69 z-score,2.27 z-score,,3.44 z-score
